# The list is not random: actives were taken first. Their share in the collection is about 10%.
# VDR inh = blocks the human vitamin D receptor; P11473; VDR-SRC2-3 peptide fluorescence polarization, 2 h; Potency, µM, for the others: max response, negative = inhibition, usual class: inhibitors; 0.93% of 400,000 active; note: potency is the fitted concentration of half-maximal effect
#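 Fluorescence polarization assay of small-molecule disruption of VDR binding to coregulator peptide SRC2-3. Compounds and controls pin-transferred, then read after 2 h incubation at ambient room temperature.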
# Mm-Cpn inhibitor = inhibitors of Methanococcus maripaludis chaperonin TRiC (MmCpn). 0.031% of 330,000 active. purified Mm-Cpn ATPase, ADP Transcreener TR-FRET. AID 504842. Potency, µM (highest dose often 76.9 µM), for the others: at the top dose activity, negative = inhibition, most hits filed as inhibitors; note: potency is the fitted concentration of half-maximal effect; nearly all actives have a fitted effect of over 80% in size
#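 TR-FRET (320 nm excitation; 590 and 665 nm emission) reports ADP made from 10 uM ATP by 25 nM enzyme; compounds were preincubated 10 min, reaction run 30 min, both at 37°C.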
# Sfp inh = Sfp phosphopantetheinyl transferase inhibition; Potency, µM, without a hit: largest response in the series, negative = inhibition, actives largely listed as inhibitors; Biochemical Sfp PPTase activity, qHTS; Q9F4F7; 3.5% of 310,000 active;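 note: the enzyme is Sfp with the accession as filed and its product quenches rhodamine fluorescence; potency is the fitted concentration of half-maximal effect; 0% = enzyme reaction without inhibitor and -100% = no enzyme wells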
#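 With Hepes-Na pH 7.6 buffer containing 10 mM MgCl2, Sfp (15 nM) modified BHQ-2-YbbR (12.5 uM) using rhodamine-CoA (5 uM). Two reads 30 minutes apart at 525/598 nm yielded each well's rate.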
# PLK1 PBD inh = PLK1 (human) polo-box domain binding inhibition; Plk1 PBD binding of FITC phosphopeptide, fluorescence polarization; Potency, µM, for the others: max response, negative = inhibition, hits mostly inhibitors; AID 720504; 2.8% of 360,000 active; note: potency is the fitted concentration of half-maximal effect; series mostly up to about 57 µM; nearly all actives have a fitted effect of over 65% in size
# CCT modulator = modulators of cytosolic chaperonin (CCT/TRiC) activity; purified chaperonin ATPase assay, HTRF ADP detection, 30 min; activity change, % (test concentration not listed), hits read low; 0.3% of 360,000 active; AID 651819; in the data active = activity change below about -30%
#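 TRiC at 40 or 20 nM final (batch-dependent) in 30 mM Tris pH 7.4, 100 mM KCl, 5 mM MgCl2, 1 mM DTT, with compound at single 76 uM and 10 uM ATP, 30 min at 37 deg C. ADP detected by HTRF Transcreener, 665/615 ratio.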
# G9a block = inhibitors of human histone lysine methyltransferase G9a; Q96KQ7; G9a H3K9 monomethylation, AlphaScreen, 2 h; AID 504332; 8.8% of 350,000 active; Potency, µM (titrated, usually from 102 µM), inactives show at the top dose activity, negative = inhibition, most hits filed as inhibitors; note: potency is the fitted concentration of half-maximal effect; nearly all actives have a fitted effect of over 75% in size
# Target sequence (Q96KQ7 913-1193 limits assumed): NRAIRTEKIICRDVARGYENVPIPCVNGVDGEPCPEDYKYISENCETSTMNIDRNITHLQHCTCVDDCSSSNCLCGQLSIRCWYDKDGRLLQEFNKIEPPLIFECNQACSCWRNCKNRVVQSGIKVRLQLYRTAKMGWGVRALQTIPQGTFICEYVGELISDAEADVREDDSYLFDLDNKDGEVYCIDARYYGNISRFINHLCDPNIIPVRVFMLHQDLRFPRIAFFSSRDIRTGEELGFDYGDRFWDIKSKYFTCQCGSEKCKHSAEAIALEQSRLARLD
#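 AlphaScreen detection with an anti-monomethyl H3K9 antibody quantified product after a 2 h room-temperature reaction containing 500 nM biotinylated H3K9 peptide, 20 µM SAM and 20 nM enzyme, which had been preincubated 15 min with compound.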
# Active calls of the source: *; ? = inconclusive; · = not tested or not shown; [ ] = remark or other dose. Unless noted, calls come from the whole dose curve; as a rule, active = well fitted curve in the direction sought with a large enough effect; inconclusive = small, poorly fitted or top-dose-only effect, or another doubt; inactive = no such curve, though single readings can be large; an effect the other way counts as inactive or inconclusive. Unless noted, % is set by controls: 0 for no effect and ±100 for the full control effect.
SMILES,VDR inh,Mm-Cpn inhibitor,Sfp inh,PLK1 PBD inh,CCT modulator,G9a block
CCNC(=S)/C(=C(/[O-])c1ccc([N+](=O)[O-])cc1)[n+]1ccccc1,-3.9%,0.3%,-14.9%,-15.3%,-2.7,·
COc1cccc(NC(=S)Nc2cc(C(=O)O)ccc2N2CC3CC(C2)c2cccc(=O)n2C3)c1 (configuration not stated),-27.9%,-4.2%,3.9%,-26.8%,-0.4,39.8µM*
Cc1cc(C)c2[nH]c(=O)c(C(c3nnnn3C(C)(C)C)N3CCN(C(=O)c4ccco4)CC3)cc2c1 (configuration not stated),-30.7%,0.3%,17.8µM*,-14.1%,0.5,?
Cc1nc(C#N)c(N/N=C/c2c(F)cccc2Cl)o1,79.4µM*,-0.3%,3.2%,-9.7%,-3.1,4.6%
CCCCCCCc1ccc(C2NC(=S)NC3=C2C(=O)c2ccccc23)cc1 (configuration not stated),?,-1.5%,14.5%,21.2µM*,0.6,9.5%[12.7 µM]
CC(=O)NNC(=S)NC(=O)c1ccc(C)cc1,-12.5%,-9.0%,22.6%,2.8%,-4.8,?
N#CC1=C(c2ccccc2)/C(=C/c2ccccc2)OC1=O,?,-0.4%,?,1.06µM*,-0.9,12.6µM*
CCCC(=O)Nc1nc(C)c(-c2csc(Nc3ccc(Cl)cc3)n2)s1,-17.0%,-10.8%,-10.4%,-23.6%,-1.4,38.3%[0.501 µM]
O=C(O)/C=C/C(=O)NNc1ncnc2ccccc12,4.9%,-1.1%,56.2µM*,-5.8%,1.5,28.5%[12.7 µM]
Cc1ccc(-c2ccc(/C=N\NC(=O)C3C(=O)NCC3c3ccccc3)o2)cc1Cl (configuration not stated),-2.7%,-0.9%,50.1µM*,-5.0%,1.7,?
COc1cccc(CNC(=O)Cc2csc(NC(=O)Nc3ccccc3OC)n2)c1,-16.2%,-2.5%,·,1.9%,0.5,?
O=C(O)CCCN1C(=O)/C(=C\c2ccccc2OCc2ccccc2)SC1=S,-25.3%,3.1%,1.4%,26.7µM*,-2.7,39.8µM*
COc1ccccc1N1CCN(CC(=O)c2c(N)n(C)c(=O)n(C)c2=O)CC1,-9.3%,-3.1%,21.5%,-24.5%,-0.4,3.9%
CCOc1ccccc1-n1c(=O)c2ccccc2c2ccccc2c1=O,2.0%,0.4%,4.9%,-18.7%,-0.7,3.55µM*
COCOc1cc(OC)ccc1C(=O)/C=C/c1ccc2c(c1)OCO2,·,·,15.5%,·,·,·
COc1cccc(-c2cc(C(=O)Nc3cc(C)n(Cc4ccc(Cl)cc4)n3)no2)c1,-9.0%,-0.8%,6.4%,-6.1%,-0.1,25.2%[12.7 µM]
Cc1c(Cl)cccc1NC(=O)c1cnc2sc(N3CCOCC3)nn2c1=O,-1.9%,·,·,·,·,8.6%[59 µM]
CCOc1ccc(NC(=O)Cn2c(CCC(=O)O)ccc2-c2ccc(Cl)cc2)cc1,8.5%,·,·,·,·,-44.5%[59 µM]
CCC(=O)N1c2ccc(S(=O)(=O)CCC(=O)Nc3ccc(OC)cc3OC)cc2CC1C (configuration not stated),-0.3%,-1.8%,-12.4%,-27.8%,0.4,39.8µM*
C=CCOc1ccc(CNc2ccc3[nH]c(=O)[nH]c3c2)cc1OCC,1.3%,-11.9%,12.8%,-10.7%,-1.1,?
N#Cc1ccc(NC(=O)Cn2c3[n+](c4ccc(C(F)(F)F)cc42)CCCCC3)cc1,-10.0%,-0.3%,-14.9%,23.8µM*,1.4,?
Cc1ccc(O)c(NC(=O)c2ccco2)c1,-0.6%,0.8%,1.9%,-1.8%,-1.2,11.9%[59 µM]
CC(=O)NC1[C@H]([C@H](O)[C@H](O)CO)OC(C(=O)O)=C[C@H]1N=C(N)N (some centres not stated),2.9%,·,7.2%,·,·,36.0%[59 µM]
COc1cc(NC(=S)N2CCC(C(N)=O)CC2)c(OC)cc1Cl,-19.8%,1.9%,?,?,-0.2,44.7µM*
COc1cc(/C=C2\SC(=S)N(NS(=O)(=O)c3ccc(C)cc3)C2=O)ccc1O,8.1%,-17.0%,-10.8%,14.5%,0.3,25.1µM*
C=CCCCCCCCCC(=O)Nc1ncccn1,?,2.2%,21.4%,11.9µM*,-0.9,-2.6%
CC1(C)CC(=O)C2=C(C1)Nc1cc3c(cc1C2c1ccc2c(c1)OCO2)OCO3 (configuration not stated),-7.8%,-2.9%,-9.8%,-7.3%,-0.8,39.8µM*
